Rows were chosen to be rich in hits. Some 3.1% of all compounds tested hit in one or more screens of this group.
ELG1 repair inh = blocks ELG1-dependent DNA repair in HEK293T cells. HEK293T ELG1-luciferase reporter, luminescence, 16 h; DNA damage induced by 5-fluorouridine. Potency, µM (top dose mostly 46.1 µM), without a hit: top-dose activity change, negative = inhibition, most hits filed as inhibitors. hit rate 2.3% among 330,000; further: potency means the concentration at half of the fitted maximal effect; on the % scale 0 is the no-effect control and ±100 the full control effect; nearly all actives have a fitted effect of over 55% in size
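Reporter activity after DNA damage by 5-fluorouridine is monitored. Compound-treated cells incubate 16 hr at 37 °C, then ONE-Glo is added for 30 min before luminescence reading.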
IL-2 act = activates IL-2 in a cell-based reporter assay; IL-2 activation reporter assay, cell-based qHTS; stimulated with anti-CD3/CD4/CD28 beads; in transgenic mouse T cells; activation, % (series mostly up to about 46 µM); hit rate 0.065% among 360,000; in the data active means activation above about 50%; inconclusive means mostly about 30% to 49%; further: 0% is about no effect
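Using fluorescent plate cytometry, EGFP and DsRed are detected in transgenic mouse T cells stimulated 18 h at 37 degrees C with antibody-coated beads after 60 min compound pretreatment.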
Nrf2 ARE act = activates Nrf2 signaling; AID 624171; AREc32 ARE-luciferase reporter (MCF7-derived line), luminescence, 24 h; hit rate 0.31% among 410,000; Potency, µM (highest dose often 46.1 µM), inactives show top-dose activation, actives largely listed as activators; further: potency means the concentration at half of the fitted maximal effect; % of control where 0% means no effect; nearly all actives have a fitted effect of over 65% in size
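Each well held 1000 AREc32 cells, which were incubated with compound for 24 hr at 37 deg C after overnight attachment, and ARE reporter activity was quantified by firefly luciferase luminescence.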
BRCA1 expr act = increases BRCA1 expression. MCF7-BRCA1-FFLuc reporter, luminescence, 48 h; response scale: scaled: vehicle 0%, 10 µM genistein 100%. Potency, µM (highest dose often 46.1 µM), for the others: top-dose activation, most hits filed as activators. hit rate 1.1% among 380,000. AID 624202; further: potency means the concentration at half of the fitted maximal effect; nearly all actives have a fitted effect of over 80% in size
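Reporter cells (MCF7, BRCA1 promoter-firefly luciferase) received library compounds across a concentration series for 48 h. End-point luminescence was measured and concentration-effect curves derived after normalization.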
The depositor's hits bear a star; ? = inconclusive; . = not tested or not shown. Unless noted, the call rests on the fitted dose curve; in most records, active means well fitted curve in the direction sought with a large enough effect; inconclusive means small, poorly fitted or top-dose-only effect, or another doubt; inactive means no such curve, though single readings can be large; an effect the other way counts as inactive or inconclusive.

SMILES | ELG1 repair inh | IL-2 act | Nrf2 ARE act | BRCA1 expr act
Nc1ccc(NC(=O)NC2CCCCC2)cc1 | ? | -1.0 | -0.9% | 52.2%
O=C(CSc1nc2c(c(=O)n1-c1ccccc1)SCC2)N1CCOCC1 | 3.4% | 0.5 | 0.2% | 19.9%
CCOC(=O)Cn1cnc2c(sc3nc(C)cc(C)c32)c1=O | ? | -0.3 | 2.9% | 69.1%
CCCNC(=O)Cn1c(=O)/c(=C/c2ccc(-c3ccc([N+](=O)[O-])cc3)o2)s/c1=C\C(=O)C(C)(C)C | . | 78.4* | 8.3% | -37.7%
CC(C)(C)c1ccc(C(=O)N2CCN(CCNC(=O)C(=O)NCc3ccc(Cl)cc3)CC2)cc1 | 11.6µM* | -3.8 | -0.4% | -46.8%
CCOC(=O)N/N=C/c1ccccc1F | ? | -0.4 | 0.1% | 10µM*
CC(=O)N(C)c1ccc(NC(=O)c2ccco2)cc1 | ? | 1.0 | 0.3% | 6.31µM*
O=C(c1cc(-c2cccnc2)nc2ccc(Br)cc12)N1CCN(c2ncccn2)CC1 | ? | -0.1 | 1.0% | -6.6%
C(=N\Nc1nc2ccccc2[nH]1)/c1cccs1 | ? | 2.5 | 7.5% | 10µM*
CCOC(=O)c1cccc(NC(=O)c2ccc3c(Cl)c4c(nc3c2)CCC4)c1 | . | . | -0.3% | ?
Nc1ccn(C2OC(CCl)C(O)C2O)c(=O)n1 (stereo unspecified) | . | -3.0 | -0.2% | -22.2%
O=C(/C=C/c1ccc(Cl)cc1)Nc1cc(S(=O)(=O)N2CCOCC2)ccc1N1CCOCC1 | 25.9µM* | -0.1 | -0.6% | -52.4%
O=C(CSc1nnc(-c2ccc(OC(F)F)cc2)o1)N1CCOCC1 | ? | 3.2 | 0.1% | 12.6µM*
CCOC(=O)c1c(CN2CCOCC2)n(-c2ccccc2)c2cc(Br)c(OC)cc12 | ? | -1.0 | -0.5% | -61.6%
COc1ccccc1-c1noc(-c2ccc(N3CCOCC3)c([N+](=O)[O-])c2)n1 | . | . | 7.2% | -1.1%
Cc1cc(C)c(Cn2c3ccccc3c3cnn(CC(=O)NCCCc4ccccc4)c(=O)c32)c(C)c1 | . | . | -0.4% | .
O=C(/C=C/c1ccco1)Nc1nc(-c2ccccc2)cs1 | ? | -1.7 | 15.7% | 8.91µM*
Cc1nc2c(-c3ccccc3)c(C)[nH]n2c(=O)c1Cc1ccccc1 | ? | 1.1 | -0.6% | -63.1%
CCOC(=O)[C@]12CCC=C1N(Cc1cccc3ccccc13)C(=O)[C@H](CC(=O)NCCCOC)C2 | . | -0.4 | 0.4% | 9.1%
CCOC(=O)c1c(C)nc2sc(C(N)=O)c(N)c2c1-c1ccc(OC)cc1 | 13µM* | 0.6 | 0.0% | -25.3%
O=C(NCc1ccco1)Nc1ccc(Br)cc1Cl | ? | -1.4 | 18.0% | 12.6µM*
CCc1cccc(C)c1NC(=O)C1CCCN(S(=O)(=O)c2cccc3nsnc23)C1 (stereo unspecified) | . | . | -0.5% | 16.4%
COc1ccc(CCNc2nc(-c3sc(C)nc3C)cs2)cc1OC | 18.4µM* | -4.8 | -0.1% | -83.1%
Cc1cccc(Cn2cc3c(=O)n(CC(=O)Nc4ccc(C)c(F)c4)nc-3c3cc(F)ccc32)c1 | . | . | -1.5% | .
O=C(CC1(O)C(=O)Nc2ccccc21)c1ccccc1O (stereo unspecified) | 1.8% | 0.2 | 3.4% | -26.0%
SMILES | ELG1 repair inh | IL-2 act | Nrf2 ARE act | BRCA1 expr act
CN(C)c1ccc(/C=C2\C=Cc3cc(N)ccc32)cc1 | . | . | . | 21.6%
Cn1nnnc1Sc1ncnc2scc(-c3ccc([N+](=O)[O-])cc3)c12 | 7.3µM* | -4.0 | ? | -84.4%
CC(=O)Nc1cccc(NC(=O)CSc2cn(CC(=O)N3CCCCCC3)c3ccccc23)c1 | . | . | 6.3% | .
CC(=O)c1ccc(NC(=O)C2CCN(S(=O)(=O)c3cccs3)CC2)cc1 | ? | -0.3 | 4.1% | 8.91µM*
CCCOc1ccc(N2CC(C(=O)Nc3ccccc3C(=O)NCc3ccco3)CC2=O)cc1 (stereo unspecified) | 18.4µM* | -4.6 | 3.5% | -10.3%
Fc1ccc(-n2nnc(-c3ccccc3)n2)cc1 | -6.0% | 1.7 | -0.2% | -1.5%
CC(C)=CC(=O)Nc1ccc(Cl)cc1 | ? | -0.1 | -0.3% | 3.16µM*
COc1ccc(N(CC(=O)NCCSc2ccccc2)S(=O)(=O)c2ccccc2)c(OC)c1 | 20.6µM* | -0.3 | 2.2% | -70.1%
COc1ccc(N2CCN(c3ncnc4scc(-c5ccc(C)cc5)c34)CC2)cc1 | ? | -0.4 | 4.6% | -63.0%
O=C(Cc1ccccc1)Nc1ccc2c(c1)OC1(CCCC1)O2 | ? | 0.7 | 2.9% | 3.98µM*
Cc1cc(C)c2nc(SCC(=O)N3CC(=O)Nc4ccccc43)c(C#N)cc2c1 | ? | 0.5 | 3.1% | -73.0%
COc1ccc(CNC(=O)CN(c2ccccc2OC)S(=O)(=O)c2cccs2)cc1 | ? | -0.4 | -0.7% | -36.4%
COc1ccc(C(=O)N/N=C/c2c(CO)cnc(C)c2O)cc1 | 13µM* | -0.3 | 0.4% | -31.8%
CC(C)Cn1c(SCC(=O)Nc2cccc(S(N)(=O)=O)c2)nc2ccccc2c1=O | 16.4µM* | 0.1 | -0.5% | -38.3%
CCN1CCN(c2nc3c(S(=O)(=O)c4ccc(Br)cc4)nnn3c3ccsc23)CC1 | . | . | -1.0% | .
Cc1ccc(NC(=O)C2CCN(S(=O)(=O)c3cccs3)CC2)cc1C | ? | -0.6 | 3.3% | -35.8%
O=C(NNC(=O)c1ccc2nc[nH]c2c1)c1ccccc1 | 0.0% | -0.2 | -0.3% | 10.8%
Cc1ccc(C(=O)NCC(=O)NC23CC4CC(CC(C4)C2)C3)cc1 | ? | -0.4 | 2.5% | 6.31µM*
COc1cccc(NC(=O)CN(C)C(=O)CNC(=O)c2sc3ccccc3c2Cl)c1 | 28.6% | 0.7 | 4.1% | ?
O=C(NCCc1ccccc1)c1ccccc1[N+](=O)[O-] | ? | -0.4 | 3.1% | 0.0%
CSc1nc2ccc3nc(NC(=O)c4cccs4)sc3c2s1 | ? | -0.9 | 3.8% | 8.91µM*
CSCCNC(=O)c1ccc(C(C)(C)C)cc1 | ? | 0.2 | -0.4% | 7.08µM*
CSCC[C@H]1COC[C@@H](Cc2ccccc2)N1c1ccccc1 | . | -1.5 | -0.5% | 9.6%
COc1ccc(OC)c(S(=O)(=O)N/N=C\c2ccc3c(c2)OCO3)c1 | ? | -2.3 | 0.2% | 12.6µM*
Nc1ccc(C(=O)N/N=C/c2sc(N3CCOCC3)nc2-c2ccccc2)cc1 | ? | -0.8 | 0.5% | -0.2%
O=C(Nc1cccnc1)c1ccc(Cl)c(S(=O)(=O)N2CCc3ccccc32)c1 | 13µM* | 3.5 | 2.1% | -7.4%
Cc1cc(-c2ccc(N=Nc3c(S(=O)(=O)O)cc4cc(S(=O)(=O)O)cc(N)c4c3O)c(C)c2)ccc1N=Nc1c(S(=O)(=O)O)cc2cc(S(=O)(=O)O)cc(N)c2c1O | 7.3µM* | . | . | .
Cc1ncc(CO)c(/C=N/NC(=O)c2cc3c(s2)CCCC3)c1O | 3.26µM* | -0.2 | -0.8% | -68.9%
CN1CCc2c(sc(NC(=O)c3ccc([N+](=O)[O-])o3)c2C(N)=O)C1 | ? | -1.1 | -2.0% | -92.2%

Assay outcomes as filed in PubChem BioAssay.
